Outcome and AC50 data for 18 compounds are collected here from PubChem BioAssay (EPA / NIEHS).

Read-out in assay [1]: Interleukin-6 (IL6), IL6 (gene 3569)
Kind of assay: BSK_CASM3C_IL6: BioMAP Diversity Plus: CASM3C Assay for Interleukin-6 (IL6) Biomarker Activity for (AID 2283040). Conditions: primary human coronary artery smooth muscle cells; actives raise or lower the signal.

Read-out in assay [2]: Tissue plasminogen activator (tPA), PLAT (gene 5327)
The assay is described as follows: BSK_BE3C_tPA: BioMAP Diversity Plus: BE3C Assay for Tissue plasminogen activator (tPA) Biomarker Activity (AID 2283041).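 Note: tPA level quantified by ELISA one day after compound addition.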 The conditions noted are these: primary human bronchial epithelial cells; actives raise or lower the signal. Put shortly: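 Using human lung primary bronchial epithelial cells, tPA was measured by ELISA 24 h after dosing; data fitted relative to DMSO.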

Read-out in assay [3]: Interleukin-8 (IL8), CXCL8 (gene 3576)
Kind of assay: BSK_CASM3C_IL8: BioMAP Diversity Plus: CASM3C Assay for Interleukin-8 (IL8) Biomarker Activity (AID 2283042).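 Note: IL-8 protein level quantified by ELISA.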 Conditions: primary human coronary artery smooth muscle cells; actives raise or lower the signal.

Read-out in assay [4]: Human Leukocyte Antigen - DR isotype (HLADR), HLA-DRA (gene 3122)
The assay is described as follows: BSK_CASM3C_HLADR: BioMAP Diversity Plus: CASM3C Assay for Human Leukocyte Antigen - DR isotype (HLADR) Biomarker Activity (AID 2283043).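 Note: cell-surface HLA-DR protein level quantified by ELISA.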 The conditions noted are these: primary human coronary artery smooth muscle cells; actives raise or lower the signal.

Read-out in assay [5]: Macrophage colony-stimulating factor (MCSF), CSF1 (gene 1435)
Kind of assay: BSK_CASM3C_MCSF: BioMAP Diversity Plus: CASM3C Assay for Macrophage colony-stimulating factor (MCSF) Biomarker Activity (AID 2283044).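 Note: M-CSF protein amount quantified by ELISA after 24 h exposure.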 Conditions: primary human coronary artery smooth muscle cells; actives raise or lower the signal.

Read-out in assay [6]: Low-density lipoprotein receptor (LDLR), LDLR (gene 3949)
Kind of assay: BSK_CASM3C_LDLR: BioMAP Diversity Plus: CASM3C Assay for Low-density lipoprotein receptor (LDLR) Biomarker Activity (AID 2283045).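 Note: LDLR protein level on the cell surface quantified by ELISA.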 Conditions: primary human coronary artery smooth muscle cells; actives raise or lower the signal.

Read-out in assay [7]: Monocyte Chemoattractant Protein-1 (MCP1), CCL2 (gene 6347)
The assay is described as follows: BSK_CASM3C_MCP1: BioMAP Diversity Plus: CASM3C Assay for Monocyte Chemoattractant Protein-1 (MCP1) Biomarker Activity (AID 2283046).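 Note: MCP-1 level quantified by ELISA 24 h after dosing.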 Conditions: primary human coronary artery smooth muscle cells; actives raise or lower the signal.

A short description of assay [8]: BSK_CASM3C_Proliferation: Cell Proliferation Assessment in the BioMAP Diversity Plus: CASM3C Assay (AID 2283047).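 Note: sulforhodamine B total protein stain as relative cell number at 560 nm; sub-confluent cells exposed 48 h before staining; fitted both ways against DMSO so gain or loss of cell number.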 Conditions: primary human coronary artery smooth muscle cells.
Read-out in assay [9]: Monokine induced gamma interferon (MIG), CXCL9 (gene 4283)
The assay is described as follows: BSK_CASM3C_MIG: BioMAP Diversity Plus: CASM3C Assay for Monokine induced gamma interferon (MIG) Biomarker Activity (AID 2283048).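 Note: MIG protein level measured by ELISA.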 Conditions: primary human coronary artery smooth muscle cells; actives raise or lower the signal.

Read-out in assay [10]: serum amyloid A (SAA), SAA1 (gene 6288)
The assay is described as follows: BSK_CASM3C_SAA: BioMAP Diversity Plus: CASM3C Assay for serum amyloid A (SAA) Biomarker Activity (AID 2283049).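 Note: SAA protein level quantified by ELISA.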 Conditions: primary human coronary artery smooth muscle cells; actives raise or lower the signal.

The source made the active and inactive calls. Rule for the calls: active = hit-call score of the fitted dose curve at least 0.9, where 1 is the maximum; inactive = score below 0.9.

Consider `FC(F)(F)C(F)(F)CNCC(F)(F)C(F)(F)F`, for which the outcome in [1], in assay [2], in assay [3], in assay [4], in [5] and in assay [6] was inactive. Also, the outcome in [7], in [8], in assay [9] and in assay [10] was inactive.

With `FC(F)(F)C(F)(F)C(F)(F)C(F)(F)C(F)(F)C(F)(F)CCS`, the outcome in [1], in assay [2], in assay [3], in [4], in assay [5] and in assay [6] was inactive. In addition, the outcome in assay [7], in assay [8], in [9] and in [10] was inactive.

On to `O=S(=O)(OCC(F)F)C(F)(F)F`, for which the result in [1], in assay [2], in assay [3], in [4], in assay [5] and in assay [6] was inactive. The result in [7], in assay [8], in assay [9] and in assay [10] was inactive.

In the case of `FC(F)(F)C(F)(F)C(F)(F)N(C(F)(F)C(F)(F)C(F)(F)F)C(F)(F)C(F)(F)C(F)(F)F`, the result in assay [1], in assay [2], in assay [3], in assay [4], in [5] and in assay [6] was inactive. Further, the outcome in assay [7], in assay [8], in assay [9] and in assay [10] was inactive.

Regarding `CS(C)(=O)=O`, the result in assay [1], in assay [2], in assay [3], in [4], in assay [5] and in [6] was inactive. The result in assay [7], in assay [8], in [9] and in [10] was inactive.

For `O[Si](c1ccccc1)(c1ccccc1)c1ccccc1`, the outcome in assay [1], in [2], in assay [3], in assay [4], in assay [5] and in [6] was inactive. Also, the result in assay [7], in assay [9] and in assay [10] was inactive. Moreover, in [8], the AC50 was 20000 nM (active).

Consider `C=C(C)C(=O)OCC(F)(F)C(F)(F)C(F)(F)C(F)(F)C(F)(F)C(F)(F)C(F)(F)F`, for which the result in [1], in assay [2], in [3], in [4], in assay [5] and in assay [6] was inactive. Moreover, the outcome in assay [7], in assay [8], in [9] and in assay [10] was inactive.

`CCO[Si](CCC(F)(F)C(F)(F)C(F)(F)C(F)(F)C(F)(F)C(F)(F)F)(OCC)OCC`: the result in assay [1], in assay [2], in assay [3], in [4], in assay [5] and in [6] was inactive. For the same compound, the outcome in assay [7], in assay [8], in assay [9] and in assay [10] was inactive.

For the compound `O=S(=O)(O)C(F)(F)C(F)(F)C(F)(F)C(F)(F)C(F)(F)C(F)(F)C(F)(F)F`, the result in assay [1], in assay [2], in assay [3], in [4], in assay [5] and in assay [6] was inactive. The result in assay [7], in [8], in [9] and in [10] was inactive.

Turning to `CCCCNc1ccccc1`, the result in assay [1], in assay [2], in [3], in [4], in assay [5] and in assay [6] was inactive. Also, the outcome in assay [7], in assay [8], in assay [9] and in assay [10] was inactive.

As to `CCCCCCCCC(F)(F)C(F)(F)C(F)(F)C(F)(F)C(F)(F)C(F)(F)F`, the result in [1], in [2], in assay [3], in assay [4], in assay [5] and in [6] was inactive. The outcome in assay [7], in [8], in assay [9] and in [10] was inactive.

In the case of `O=C(O)C(F)(F)C(F)(F)C(F)(F)C(F)(F)C(F)(F)C(F)(F)C(F)(F)C(F)(F)C(F)(F)C(F)F`, the outcome in assay [1], in assay [2], in assay [3], in assay [4], in assay [5] and in [6] was inactive. Further, the result in [7], in assay [8], in [9] and in assay [10] was inactive.

Consider `C=C(C)C(=O)OCC(F)(F)C(F)(F)C(F)(F)F`, for which the result in assay [1], in assay [2], in assay [3], in [4], in assay [5] and in assay [6] was inactive. For the same compound, the outcome in assay [7], in assay [8], in assay [9] and in assay [10] was inactive.

In the case of `OCC(F)(F)C(F)(F)C(F)(F)F`, the result in assay [1], in assay [2], in assay [3], in assay [4], in assay [5] and in assay [6] was inactive. Also, the outcome in assay [7], in [8], in assay [9] and in assay [10] was inactive.

As for `CCCCOCCOCCOC(=O)CCCCC(=O)OCCOCCOCCCC`, the outcome in assay [1], in [2], in [3], in [4], in assay [5] and in assay [6] was inactive. For the same compound, the outcome in assay [7], in [8], in assay [9] and in assay [10] was inactive.

For the compound `OCCCC(F)(F)C(F)(F)C(F)(F)F`, the outcome in assay [1], in assay [2], in assay [3], in assay [4], in [5] and in [6] was inactive. Moreover, the outcome in assay [7], in assay [8], in [9] and in assay [10] was inactive.

Consider `CCCCCCCOC(=O)c1ccccc1C(=O)OCCCCCCC`, for which the result in assay [1], in assay [2], in assay [3], in [4], in assay [5] and in assay [6] was inactive. Besides, the outcome in assay [7], in assay [8], in assay [9] and in assay [10] was inactive.

On to `CC(CCl)OP(=O)(OC(C)CCl)OC(C)CCl` (stereo not given), for which the outcome in [1], in assay [2], in assay [3], in [4], in [6] and in [8] was inactive. For the same compound, the result in [9] and in assay [10] was inactive. The values for the concentration at half-maximal activity (AC50) in assay [5] and in assay [7] were 39.8 nM (active) and 19.1 nM (active), respectively.

The term AC50 denotes the midpoint of the concentration-response curve, whichever way the signal moves.
